# Data from PubChem BioAssay AID1006 (Sanford-Burnham Center for Chemical Genomics, 2008).
# About 3,000 (1.5%) of roughly 200,000 compounds were called active. This is one part of a sample in which actives are shown more often than they occur. Values without a mark were called inactive.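 The calls were made as follows: active = inhibition above about 50% when tested at 10 µM (limit read from the data); inactive = the rest.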
# Biological target: Luciferin 4-monooxygenase (Photinus pyralis) (UniProt P08659)
# Sequence (P08659 whole entry, looked up): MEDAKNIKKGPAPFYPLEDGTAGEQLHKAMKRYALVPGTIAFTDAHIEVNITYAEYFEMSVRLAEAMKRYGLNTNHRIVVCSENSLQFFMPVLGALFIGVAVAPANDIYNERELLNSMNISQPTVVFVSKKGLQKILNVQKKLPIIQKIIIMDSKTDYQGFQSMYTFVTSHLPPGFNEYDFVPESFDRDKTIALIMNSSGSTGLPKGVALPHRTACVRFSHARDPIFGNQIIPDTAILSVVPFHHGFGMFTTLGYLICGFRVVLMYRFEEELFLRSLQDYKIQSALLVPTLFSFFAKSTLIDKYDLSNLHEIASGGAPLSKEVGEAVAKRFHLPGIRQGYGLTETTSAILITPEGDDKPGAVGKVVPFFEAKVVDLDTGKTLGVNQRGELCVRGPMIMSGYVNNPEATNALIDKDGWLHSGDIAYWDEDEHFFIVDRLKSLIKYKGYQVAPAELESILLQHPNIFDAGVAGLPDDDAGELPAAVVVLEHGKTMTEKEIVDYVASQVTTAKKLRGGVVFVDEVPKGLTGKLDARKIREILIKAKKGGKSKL
# Assay: firefly luciferase enzyme inhibitors, primary screen, artefact control for luciferase-based inhibitor screens, biochemical, luminescence, ATPLite (AID 1006)
# Settings: 10 min, at 10 µM, hits give high values
row,SMILES,inhibition
1,CSc1ccc(/C=N/N2CCN(Cc3ccccc3Cl)CC2)cc1,-7.8%
2,CCn1c(/C=N/NC(=O)c2ccc(OC)cc2)nc2ccccc21,8.7%
3,Fc1ccccc1Cc1ccc(Cl)nn1,-5.5%
4,Nc1ncc(-c2cc3ccccc3oc2=O)s1,32.1%
5,Cn1cc(CCC(=O)N2CCCC(C(=O)c3ccc(C(C)(C)C)cc3)C2)cn1 (configuration not stated),1.3%
6,CN(C)/C=C(/C(=O)c1ccccc1)S(=O)(=O)c1ccc(Cl)cc1,-5.6%
7,COc1ccccc1OCc1nc2ccccc2s1,57.9% (active)
8,c1cc(-c2nn[nH]n2)ccc1CN1CCCCC1,-3.9%
9,O=C(/C=C/c1ccc(N2CCOCC2)cc1)c1ccccc1,60.8% (active)
10,Cc1ccc2nc(COc3ccc(N(C)S(=O)(=O)c4ccccc4)cc3)cc(=O)n2c1,-4.2%
11,CC(C)(C)Cc1nnc(NC(=O)c2cc(-c3ccccc3)nc3ccccc23)s1,-4.3%
12,CC(C)(c1ccccc1)c1ccc(OCCN)cc1,-11.4%
13,Cc1ccc(NC(=O)CNCc2ccccn2)cc1S(=O)(=O)N(C)C,-1.9%
14,N/C(=N\OC(=O)CC1CCCCC1)c1ccccc1,90.2% (active)
15,O=C(O)COc1ccc(-c2nccc(-c3cccs3)n2)cc1,77.5% (active)
16,CCC(C)(NC(=O)c1ccccn1)C(=O)NC1CCCCC1 (configuration not stated),-4.6%
17,Cc1ccc(-c2nc3ccccc3[nH]2)cc1NC(=O)c1sc2ccccc2c1Cl,-3%
18,Cc1ccc(OCCCC(=O)NC(C)c2ccccc2)c(C)c1 (configuration not stated),-1%
19,CCC(C)(C)C1CCC(=NNC(=O)c2ccc(Br)o2)CC1 (configuration not stated),-7.3%
20,OCCNc1nc2ccccc2[nH]1,-5.9%
21,CCOc1ccc(-c2n[nH]c(C)c2-c2ccccn2)c(O)c1,-3.7%
22,COc1ccc(C(=O)Nc2ccccc2C(=O)N/N=C/c2ccccc2OC)cc1,97.8% (active)
23,O=C(O)CCCCOn1ccnc1,0.6%

row,SMILES,inhibition
1,O=C(CCN1CCN(C/C=C/c2ccccc2)CC1)Nc1cccc(F)c1,-5.5%
2,N/C(=N\OC(=O)N1c2ccccc2Sc2ccccc21)c1ccc(Br)cc1,-3.4%
3,O=C(c1cn(-c2ccccc2)nc1-c1cc2ccccc2oc1=O)N1CCOCC1,-8.2%
4,O=C(NNc1ncnc2c1cnn2-c1ccccc1)c1ccco1,6%
5,CCOc1ccc(C(=O)Nc2cccc(-c3ccc4nncn4n3)c2)cc1,37.7%
6,O=C(NCCc1ccc(F)cc1)c1n[nH]c2ccccc12,14.4%
7,Cc1ccc(-c2nc3ccccc3[nH]2)cc1N,80.7% (active)
8,CC(C)C(NC(=O)C1CCC(C(C)(C)C)CC1)C(=O)NCCCN1CCCCC1 (configuration not stated),-3%
9,CCc1cc2c(=O)c(-c3ccc(F)cc3)c(C(F)(F)F)oc2cc1OCC(=O)O,-5.2%
10,COc1ccc(C(=O)Nc2ccc3c(c2)OCO3)cc1OC,28.8%
11,O=C(CCN1C(=O)C2C3C=CC(C3)C2C1=O)Oc1ccc2ccccc2c1 (configuration not stated),-3.9%
12,CC(OC(=O)c1ccc2ccccc2n1)C(=O)c1ccccc1 (configuration not stated),81.1% (active)
13,COc1ccc(OC)c(S(=O)(=O)Nc2cccc(-c3ccc4nncn4n3)c2)c1,-2.6%
14,O=C(Nc1ccn(Cc2ccccc2)n1)c1cccc(F)c1,64.2% (active)
15,c1ccc2[nH]c(-c3nc4ccccc4[nH]3)nc2c1,58.7% (active)
16,Cc1cccc(-n2c(C)cc(/C=N/NC(N)=S)c2C)c1,0.5%
17,COc1ccc(C(=O)NCc2cn3ccccc3n2)cc1,-1.1%
18,COc1ccc(N2C(=O)/C(=C\c3ccco3)N=C2SCC(N)=O)cc1Cl,-5.8%
19,O=C(Nc1nnc(Cc2ccc(Cl)cc2)s1)c1cccnc1,7.5%
20,CC(C)N1C(=O)N(c2ccccc2)C(C)(O)CC1(C)C (configuration not stated),-5.4%
21,Cc1ccsc1C(=O)OCC(=O)c1cc2ccccc2o1,1.6%
22,C=C(C)c1cccc(C(C)(C)NC(=O)NC2CCCC2)c1,-3.3%
23,CCCCSc1nnc(-c2ccc(C)cc2)o1,50.5% (active)

row,SMILES,inhibition
1,Cc1ccccc1-n1c(C)cc(/C=C2\NC(=O)NC2=O)c1C,83.9% (active)
2,N#C/C(=C(\O)C(F)(F)F)c1nnc2n1CCCCC2,-6.2%
3,Cc1ccc(S(=O)(=O)/N=C(/Nc2ccccn2)c2ccc(Cl)cc2)cc1,-1.5%
4,CCc1cc2c(=O)c(-c3ccon3)c(N)oc2cc1OC,59.4% (active)
5,Cc1ccccc1C1=N/C(=C/c2cccnc2)C(=O)O1,34.5%
6,CCOc1ccc(S(=O)(=O)N/N=C(\C)c2ccc(Cl)c(Cl)c2Cl)cc1,1.5%
7,C=CCc1cccc2cc(C(=O)Nc3ccc(NC(C)=O)cc3)c(=O)oc12,-2.7%
8,CCc1ccc(NC(=O)C(=O)N/N=C(\C)CC(=O)NCCOC)cc1,10.5%
9,CC/C(Cc1ccccc1)=N/NC(=O)CCn1nnc2ccccc21,-3.6%
10,S=C(c1ccc(-c2ccccc2)o1)N1CCCCC1,83.4% (active)
11,Cc1ccnc(SCC(N)=O)n1,-1.6%
12,O=C(/C=C\c1cn(-c2ccccc2)nc1-c1cccs1)N1CCOCC1,35.3%
13,Cc1cccc(C(=O)NNC(=O)c2cccc([N+](=O)[O-])c2)c1,-0.8%
14,O=C(NCCc1ccccn1)c1cc(-c2ccc(Cl)cc2)nc2ccccc12,1.6%
15,Cc1ccc(N2CCN(C3=NC(=O)/C(=C\c4cccs4)S3)CC2)cc1,-3.4%
16,CCc1c(C)sc(NC(=O)/C=C/c2ccc3c(c2)OCO3)c1C(=O)OC,5%
17,O=C(Nc1cccc(S(=O)(=O)Nc2ccc(Cl)cc2)c1)c1ccc2c(c1)OCCO2,-5.3%
18,COc1ccc(-n2nnnc2SCC(=O)Nc2ccccc2)cc1,-8%
19,COc1ccc(C2=Nc3cc(C)ccc3OC2)cc1,77.4% (active)
20,CCCN(CC(=O)Nc1ccc(OC)c(OC)c1)CC(=O)Nc1ccc(F)c(F)c1F,8.5%
21,COc1cc(COCC(O)CN2CCN(Cc3ccc4c(c3)OCO4)CC2)cc(OC)c1OC (configuration not stated),-5%
